Data reported in paper PMC5700166.
Positions count from the first letter of the chain named.

Tests used:
Assay in all cases: protein-binding microarray (PBM); PBM: ~300 nM protein, 6 mM HEPES pH 7.8, 80 mM KCl, 0.5 mM EDTA, 0.5 mM EGTA, 6% glycerol, 35 ng/ul poly-dIdC, 1% milk, 1 h, room temperature; Ap Aiptasia and Nv Nematostella (sea anemones) / Co Capsaspora / Aq Amphimedon (sponge) / Dm Drosophila / Hu human; RHD is the Rel homology domain; high values mean tight binding
Conditions in all cases: dsDNA, one strand shown
[1] = target: T1, GST-Ap-NF-kB RHD (Exaiptasia pallida (Aiptasia), UniProt A0A913YAJ5 2-422)
T1 sequence: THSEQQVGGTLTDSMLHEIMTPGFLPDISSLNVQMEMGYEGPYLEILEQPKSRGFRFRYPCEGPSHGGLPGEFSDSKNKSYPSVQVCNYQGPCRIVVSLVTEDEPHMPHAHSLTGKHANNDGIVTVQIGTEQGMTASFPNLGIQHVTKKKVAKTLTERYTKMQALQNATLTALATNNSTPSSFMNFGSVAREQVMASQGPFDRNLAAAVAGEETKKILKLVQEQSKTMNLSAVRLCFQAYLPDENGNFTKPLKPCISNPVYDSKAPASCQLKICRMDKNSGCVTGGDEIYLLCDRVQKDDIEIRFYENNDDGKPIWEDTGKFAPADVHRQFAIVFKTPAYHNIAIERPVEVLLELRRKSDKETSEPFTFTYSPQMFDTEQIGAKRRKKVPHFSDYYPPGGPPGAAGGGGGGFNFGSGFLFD

[2] = target: T2, GST-Nv-NF-kB (Cys allele) (Nematostella vectensis, UniProt E5G601 2-411)
T2 sequence: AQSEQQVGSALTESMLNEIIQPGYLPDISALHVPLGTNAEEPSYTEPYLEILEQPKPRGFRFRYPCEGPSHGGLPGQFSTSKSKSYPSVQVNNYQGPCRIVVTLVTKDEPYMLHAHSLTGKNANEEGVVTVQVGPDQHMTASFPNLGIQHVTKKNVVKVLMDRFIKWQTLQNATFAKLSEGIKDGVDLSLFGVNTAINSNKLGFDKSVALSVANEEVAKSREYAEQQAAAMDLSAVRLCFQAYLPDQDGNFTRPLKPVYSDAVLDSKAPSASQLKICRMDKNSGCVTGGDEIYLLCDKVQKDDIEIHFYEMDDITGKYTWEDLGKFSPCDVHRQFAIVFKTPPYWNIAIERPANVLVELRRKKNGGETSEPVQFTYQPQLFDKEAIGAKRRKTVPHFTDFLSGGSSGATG

[3] = target: T3, GST-Nv-NF-kB (Ser allele) (Nematostella vectensis, UniProt A7UNT2 2-411)
T3 sequence: T2 sequence with Q21R, C66S, S207N, E215Q, V217A, E225K, A268E, D399E

[4] = target: T4, GST-Co-NF-kB (Capsaspora owczarzaki, UniProt F1ARL5 200-546)
T4 sequence: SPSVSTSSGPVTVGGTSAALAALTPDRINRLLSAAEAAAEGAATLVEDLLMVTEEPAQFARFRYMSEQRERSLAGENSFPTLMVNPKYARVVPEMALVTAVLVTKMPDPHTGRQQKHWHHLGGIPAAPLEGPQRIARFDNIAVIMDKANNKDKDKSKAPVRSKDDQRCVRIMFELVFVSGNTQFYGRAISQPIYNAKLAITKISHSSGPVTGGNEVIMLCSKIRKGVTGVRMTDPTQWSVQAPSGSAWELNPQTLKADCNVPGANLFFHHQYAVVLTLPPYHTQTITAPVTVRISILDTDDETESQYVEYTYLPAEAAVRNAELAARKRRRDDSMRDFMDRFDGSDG

[5] = target: T5, GST-Dm-Relish (Drosophila melanogaster, UniProt Q94527 99-473)
T5 sequence: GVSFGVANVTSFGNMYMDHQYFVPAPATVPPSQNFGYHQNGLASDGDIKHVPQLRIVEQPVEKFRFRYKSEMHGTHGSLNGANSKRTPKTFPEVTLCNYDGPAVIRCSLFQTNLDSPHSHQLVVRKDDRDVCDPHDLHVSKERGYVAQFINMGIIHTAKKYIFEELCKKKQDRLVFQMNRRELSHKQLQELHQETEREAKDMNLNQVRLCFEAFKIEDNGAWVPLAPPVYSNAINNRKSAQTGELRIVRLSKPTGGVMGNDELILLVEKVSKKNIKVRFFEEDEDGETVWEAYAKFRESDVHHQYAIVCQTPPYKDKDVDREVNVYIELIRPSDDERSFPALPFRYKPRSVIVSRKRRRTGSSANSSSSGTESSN

[6] = target: T6, GST-Aq-NF-kB (Amphimedon queenslandica, UniProt A9Y5G7 2-389)
T6 sequence: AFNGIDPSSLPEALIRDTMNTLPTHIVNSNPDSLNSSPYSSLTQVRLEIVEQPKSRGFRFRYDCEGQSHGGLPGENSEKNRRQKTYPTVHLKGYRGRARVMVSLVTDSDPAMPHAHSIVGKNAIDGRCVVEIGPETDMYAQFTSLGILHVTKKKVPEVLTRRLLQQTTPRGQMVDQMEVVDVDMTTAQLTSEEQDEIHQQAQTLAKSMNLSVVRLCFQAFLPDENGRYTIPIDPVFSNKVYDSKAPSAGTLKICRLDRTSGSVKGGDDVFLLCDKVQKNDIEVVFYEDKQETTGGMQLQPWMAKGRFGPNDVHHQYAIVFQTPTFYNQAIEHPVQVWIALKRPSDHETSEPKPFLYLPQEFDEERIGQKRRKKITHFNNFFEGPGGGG

[7] = target: GST-Hu-p50 (Homo sapiens, UniProt P19838 7-356)
Chain of GST-Hu-p50 (P19838 7-356): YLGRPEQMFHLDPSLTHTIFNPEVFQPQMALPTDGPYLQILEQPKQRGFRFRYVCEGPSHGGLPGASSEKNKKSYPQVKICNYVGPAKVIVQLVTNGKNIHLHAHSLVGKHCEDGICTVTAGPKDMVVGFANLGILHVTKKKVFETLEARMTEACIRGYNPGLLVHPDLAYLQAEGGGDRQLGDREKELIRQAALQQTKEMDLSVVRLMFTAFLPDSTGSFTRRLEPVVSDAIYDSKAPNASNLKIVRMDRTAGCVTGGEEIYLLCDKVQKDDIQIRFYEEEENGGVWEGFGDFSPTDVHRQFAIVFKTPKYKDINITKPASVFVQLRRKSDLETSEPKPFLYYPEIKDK

| Sequence | binding signal [1] | binding signal [2] | binding signal [3] | binding signal [4] | binding signal [5] | binding signal [6] | binding signal [7] |
| --- | --- | --- | --- | --- | --- | --- | --- |
| CCGATTAACATCAACGTCCCCCCTGATGTTAATCGGGTCTTGATTCGCTTGACGCTGCTG | 5.15 z-score | 3.81 z-score | 4.61 z-score | 5.29 z-score | 4.4 z-score | 4.66 z-score | 3.74 z-score |
| CCGATTAACATCACACTACCCCCTGATGTTAATCGGGTCTTGATTCGCTTGACGCTGCTG | 4.66 z-score | 2.12 z-score | 4.06 z-score | 3.89 z-score | 1.77 z-score | 2.65 z-score | 3.3 z-score |
| CCGATTAACATCAGAGTTTCCCCTGATGTTAATCGGGTCTTGATTCGCTTGACGCTGCTG | 7.08 z-score | 8.35 z-score | 9.96 z-score | 7.72 z-score | 4.61 z-score | 6.33 z-score | 6.14 z-score |
| CCGATTAACATCAAATTTTCCCGTGATGTTAATCGGGTCTTGATTCGCTTGACGCTGCTG | 4.26 z-score | 6.26 z-score | 7.05 z-score | 6.38 z-score | 3.36 z-score | 5.86 z-score | 4.58 z-score |
| CCGATTAACATCATAATCCCCCATGATGTTAATCGGGTCTTGATTCGCTTGACGCTGCTG | 7.75 z-score | 6.81 z-score | 7.45 z-score | 6.17 z-score | 5.67 z-score | 5.96 z-score | 6.67 z-score |
| CCGATTAACATCAGGGAATCACATGATGTTAATCGGGTCTTGATTCGCTTGACGCTGCTG | 1.95 z-score | 2.66 z-score | 2.47 z-score | 2.22 z-score | 9.15 z-score | 3.28 z-score | 1.14 z-score |
| CCGATTAACATCAAAAATCCCCGTGATGTTAATCGGGTCTTGATTCGCTTGACGCTGCTG | 9.77 z-score | 10.8 z-score | 11.1 z-score | 6.22 z-score | 10.1 z-score | 8.1 z-score | 7.67 z-score |
| CCGATTAACATCAGAGAATCCCCTGATGTTAATCGGGTCTTGATTCGCTTGACGCTGCTG | 9.54 z-score | 9.8 z-score | 10.9 z-score | 3.37 z-score | 8.56 z-score | 7.28 z-score | 6.99 z-score |
| CCGATTAACATCACATTTCCCCCTGATGTTAATCGGGTCTTGATTCGCTTGACGCTGCTG | 6.84 z-score | 6.99 z-score | 10.2 z-score | 9.84 z-score | 4.03 z-score | 5.23 z-score | 6.55 z-score |
| CCGATTAACATCAACCATTCCCCTGATGTTAATCGGGTCTTGATTCGCTTGACGCTGCTG | 5.66 z-score | 6.61 z-score | 7.06 z-score | 4.68 z-score | 1.96 z-score | 4.45 z-score | 4.88 z-score |
| CCGATTAACATCACGGGGAATTCTGATGTTAATCGGGTCTTGATTCGCTTGACGCTGCTG | 9.62 z-score | 10.1 z-score | 10.3 z-score | 8.83 z-score | 8.15 z-score | 7.98 z-score | 6.54 z-score |
| CCGATTAACATCACAAATCCCCCTGATGTTAATCGGGTCTTGATTCGCTTGACGCTGCTG | 8.39 z-score | 8.44 z-score | 9.23 z-score | 6.1 z-score | 7.73 z-score | 6.8 z-score | 7.16 z-score |
| CCGATTAACATCACGGGGGAATATGATGTTAATCGGGTCTTGATTCGCTTGACGCTGCTG | 8.53 z-score | 7.14 z-score | 7.03 z-score | 10.6 z-score | 4.66 z-score | 5.84 z-score | 6.21 z-score |
| CCGATTAACATCAAATTTCCCCTTGATGTTAATCGGGTCTTGATTCGCTTGACGCTGCTG | 8.8 z-score | 10.8 z-score | 13.2 z-score | 7.98 z-score | 7.38 z-score | 8.06 z-score | 7.51 z-score |
| CCGATTAACATCAGGGAAACATATGATGTTAATCGGGTCTTGATTCGCTTGACGCTGCTG | 2.23 z-score | 3.74 z-score | 4.15 z-score | 5.27 z-score | 1.07 z-score | 4.73 z-score | 1.78 z-score |
| CCGATTAACATCAAATCTCCCCCTGATGTTAATCGGGTCTTGATTCGCTTGACGCTGCTG | 8.37 z-score | 6.08 z-score | 9.76 z-score | 10.1 z-score | 4.14 z-score | 6.11 z-score | 7.19 z-score |
| CCGATTAACATCAGGGAATTCCCTGATGTTAATCGGGTCTTGATTCGCTTGACGCTGCTG | 12 z-score | 12.7 z-score | 11.4 z-score | 7.25 z-score | 10 z-score | 12.2 z-score | 7.9 z-score |
| CCGATTAACATCAAGTTTCCCCCTGATGTTAATCGGGTCTTGATTCGCTTGACGCTGCTG | 8.07 z-score | 8.22 z-score | 11.2 z-score | 11.4 z-score | 4.83 z-score | 6.51 z-score | 7.11 z-score |
| CCGATTAACATCAAATTCCCCCGTGATGTTAATCGGGTCTTGATTCGCTTGACGCTGCTG | 9.52 z-score | 8.91 z-score | 9.58 z-score | 11 z-score | 8.23 z-score | 7.32 z-score | 7.06 z-score |
| CCGATTAACATCAAGGGGGGGCGTGATGTTAATCGGGTCTTGATTCGCTTGACGCTGCTG | 4.19 z-score | 4.66 z-score | 4.86 z-score | 3.83 z-score | 3.7 z-score | 4.52 z-score | 4.17 z-score |
| CCGATTAACATCAAATTTTCCCCTGATGTTAATCGGGTCTTGATTCGCTTGACGCTGCTG | 7.95 z-score | 9.83 z-score | 12.2 z-score | 11.6 z-score | 5.18 z-score | 7.36 z-score | 6.86 z-score |
| CCGATTAACATCAAAAAGACCCCTGATGTTAATCGGGTCTTGATTCGCTTGACGCTGCTG | 4.67 z-score | 4.44 z-score | 3.31 z-score | 1.92 z-score | 6.3 z-score | 5.55 z-score | 4.67 z-score |
| CCGATTAACATCAGGAAACCCCCTGATGTTAATCGGGTCTTGATTCGCTTGACGCTGCTG | 11.2 z-score | 10.1 z-score | 9.07 z-score | 3.13 z-score | 10.1 z-score | 10.5 z-score | 8.19 z-score |
| CCGATTAACATCAGGGAAAAATATGATGTTAATCGGGTCTTGATTCGCTTGACGCTGCTG | 3.68 z-score | 5.51 z-score | 7.16 z-score | 5.79 z-score | 2.03 z-score | 5.19 z-score | 4.2 z-score |
